# Measurements published in the supplement of paper PMC6411743.
# ± gives the standard deviation of the averaged measurements. Targets with the largest changes are over-represented here; the source holds about 5,400 in all.
# Target: T1, UniProt Q92796-3|Q5JUW8|Q92796
# T1 sequence (whole entry): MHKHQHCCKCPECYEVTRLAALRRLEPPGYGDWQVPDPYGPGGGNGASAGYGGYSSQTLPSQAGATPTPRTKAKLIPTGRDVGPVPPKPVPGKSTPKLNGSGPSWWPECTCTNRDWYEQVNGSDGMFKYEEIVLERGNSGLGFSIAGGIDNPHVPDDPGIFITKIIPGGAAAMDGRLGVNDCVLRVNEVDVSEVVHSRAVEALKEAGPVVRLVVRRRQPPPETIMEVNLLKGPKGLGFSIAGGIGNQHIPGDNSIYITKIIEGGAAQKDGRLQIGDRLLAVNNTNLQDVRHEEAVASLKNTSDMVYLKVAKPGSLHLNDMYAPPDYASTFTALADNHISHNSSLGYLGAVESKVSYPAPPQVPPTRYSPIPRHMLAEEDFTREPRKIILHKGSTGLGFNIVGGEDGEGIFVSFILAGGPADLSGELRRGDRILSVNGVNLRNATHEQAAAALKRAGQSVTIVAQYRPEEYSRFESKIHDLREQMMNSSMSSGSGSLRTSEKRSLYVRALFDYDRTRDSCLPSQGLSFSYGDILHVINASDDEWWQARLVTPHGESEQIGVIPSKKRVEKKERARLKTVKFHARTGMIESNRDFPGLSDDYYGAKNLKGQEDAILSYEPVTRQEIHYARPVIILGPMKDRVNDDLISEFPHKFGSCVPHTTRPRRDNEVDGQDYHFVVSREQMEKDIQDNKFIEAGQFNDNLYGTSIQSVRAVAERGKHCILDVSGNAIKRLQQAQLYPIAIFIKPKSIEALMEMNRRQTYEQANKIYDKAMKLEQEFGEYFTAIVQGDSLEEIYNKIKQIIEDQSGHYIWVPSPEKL
# Experiment: NP40-soluble protein abundance relative to vehicle (solubility fold change) (ratio); higher = more soluble protein in presence of GTP
# Method in brief: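 Values are fold changes against the detergent-processed vehicle, based on vsn-normalised intensities. Jurkat crude lysate was treated at eight concentrations from 0.1 to 10 mM (10 min at room temperature, then 3 min at 37 °C), solubilised with 0.8% NP40 and benzonase, ultracentrifuged and analysed by TMT-labelled LC-MS/MS over three independent experiments.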
structure (smiles),measurement,setting,value
Nc1nc2c(ncn2[C@@H]2O[C@H](COP(=O)(O)OP(=O)(O)OP(=O)(O)O)[C@@H](O)[C@H]2O)c(=O)[nH]1 [guanosine triphosphate],NP40-soluble protein abundance,concentration: 0.1mM,1.15 ± 0.034
same,NP40-soluble protein abundance,concentration: 0.5mM,1.17 ± 0.023
same,NP40-soluble protein abundance,concentration: 1mM,1.17 ± 0.037
same,NP40-soluble protein abundance,concentration: 2mM,1.17 ± 0.038
same,NP40-soluble protein abundance,concentration: 4mM,1.13 ± 0.03
same,NP40-soluble protein abundance,concentration: 6mM,1.12 ± 0.07
same,NP40-soluble protein abundance,concentration: 8mM,1.18 ± 0.018
same,NP40-soluble protein abundance,concentration: 10mM,1.14 ± 0.037
